# Assay results taken from the supplement of paper PMC6555819.
# Tests used:
# Assay in all cases: PBM binding z-score (relative to random genomic background probes); higher = stronger binding; sequences stand for … in GC…GCGATTGACAGCGTAGAATGAAGG
# [1] = tested on: FXR:RXRa (NR concentration 270 nM, RXRa partner concentration 90 nM)
# Outline: (§1)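 Binding z-scores take random background probes as their reference. They come from custom Agilent 4×180K protein-binding microarrays incubated 1 h with ligand-free nuclear receptor dimers, with antibodies against each partner (one per run) detecting binding. Scanned fluorescence was regression-normalized.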
# [2] = tested on: LXRa:RXRa (NR concentration 270 nM, RXRa partner concentration 90 nM)
# Outline: as §1
# [3] = tested on: LXRa homodimer (NR concentration 270 nM)
# Outline: as §1
# [4] = tested on: LXRb:RXRa (NR concentration 270 nM, RXRa partner concentration 90 nM)
# Outline: as §1
# [5] = tested on: LXRb homodimer (NR concentration 270 nM)
# Outline: as §1
# [6] = tested on: PPARa:RXRa (NR concentration 270 nM, RXRa partner concentration 90 nM)
# Outline: as §1
# [7] = tested on: PPARg:RXRa (NR concentration 180 nM, RXRa partner concentration 90 nM)
# Outline: as §1
# [8] = tested on: PPARg:RXRa 270nM:90nM, anti-RXR (NR concentration 270 nM, RXRa partner concentration 90 nM)
# Outline: as §1
# [9] = tested on: PPARg:RXRa 30nM:10nM, anti-RXR (NR concentration 30 nM, RXRa partner concentration 10 nM)
# Outline: as §1
# [10] = tested on: PPARg:RXRa 90nM:30nM, anti-RXR (NR concentration 90 nM, RXRa partner concentration 30 nM)
# Outline: as §1
# [11] = tested on: PPARg:RXRa DBDmut IVT, anti-RXR (DBD mutation: RXRa K156A/R161A, NR concentration 270 nM, RXRa partner concentration 90 nM)
# Outline: as §1
# [12] = tested on: PPARg:RXRa IVT, anti-PPARg (NR concentration 270 nM, RXRa partner concentration 90 nM)
# Outline: as §1
# [13] = tested on: PPARg DBDmut:RXRa IVT, anti-PPARg (DBD mutation: PPARg1 K132A/R137A, NR concentration 270 nM, RXRa partner concentration 90 nM)
# Outline: as §1
# [14] = tested on: PPARg DBDmut IVT, anti-PPARg (DBD mutation: PPARg1 K132A/R137A, NR concentration 270 nM)
# Outline: as §1
# [15] = tested on: PPARg homodimer (NR concentration 180 nM)
# Outline: as §1
# [16] = tested on: PXR:RXRa (NR concentration 270 nM, RXRa partner concentration 90 nM)
# Outline: as §1
# [17] = tested on: PXR homodimer (NR concentration 270 nM)
# Outline: as §1
# [18] = tested on: RARa:RXR (NR concentration 270 nM, RXRa partner concentration 90 nM)
# Outline: as §1
# [19] = tested on: RARa homodimer (NR concentration 270 nM)
# Outline: as §1
# [20] = tested on: RARb:RXRa (NR concentration 270 nM, RXRa partner concentration 90 nM)
# Outline: as §1
Sequence,PBM binding z-score [1],PBM binding z-score [2],PBM binding z-score [3],PBM binding z-score [4],PBM binding z-score [5],PBM binding z-score [6],PBM binding z-score [7],PBM binding z-score [8],PBM binding z-score [9],PBM binding z-score [10],PBM binding z-score [11],PBM binding z-score [12],PBM binding z-score [13],PBM binding z-score [14],PBM binding z-score [15],PBM binding z-score [16],PBM binding z-score [17],PBM binding z-score [18],PBM binding z-score [19],PBM binding z-score [20]
CCAGGCAGGTGAAAGGTAACTCAGTCTGGTACGC,0.326,0.496,-0.353,0.47,-0.921,3.13,5.95,6.52,4.44,7.19,2.16,3.13,-1.38,-0.814,1.59,0.457,-0.265,1.53,-0.973,1.02
GCTTGTAGATCAAGGTTAAGAATGACTAAGCTAA,0.096,0.324,-0.618,0.368,-0.604,1.37,1.3,1.95,0.416,1.72,1.74,0.924,0.367,0.28,-0.624,0.546,-0.428,0.94,-0.617,0.932
TCTGCTAGGTCAACGATGGTCAGATAATCTGCTA,3.65,2.85,0.0239,1.94,0.0958,3.3,2.82,3.22,2.1,2.55,4.35,4.34,-0.0109,0.256,1.82,2.15,-0.779,2.44,-0.13,4.26
ACTTACGAGTCAACGAGGTTATAGCACGCGTATA,0.899,1.12,0.413,1.26,0.307,1.73,0.967,0.553,0.564,0.254,-0.235,0.267,1.03,0.64,0.175,1.51,0.513,1.68,-0.00172,0.738
TCTTGTAGATCAATTGAGGTTAAGAAAGTGCGCT,1.19,2.94,0.265,1.56,-0.0639,1.74,-0.433,1.68,2.94,2.2,2.06,1.34,0.476,0.929,0.486,2.84,0.38,1.68,0.164,0.758
GGTAGTTGGTCAGTAAAAGGTCACACACCGGTCG,3.14,4.29,4.91,4.07,1.47,4.34,2.7,4.44,2.46,3.81,0.823,3.16,0.932,0.24,4.48,4.95,1.37,5.68,3,4.28
GCTAGCAGGCCATTTGTGTCACTCAATGACGGGC,-0.539,-0.568,-1.12,-1.03,-0.864,-0.398,0.274,-0.38,-0.669,-0.744,1.46,0.556,-0.775,-0.917,-0.822,-0.691,-0.552,-0.532,-0.827,0.161
CATACTGGGCCATTCAGAGGTCATTGATCATATG,3.03,4.44,6.31,3.86,0.861,3.77,2.37,3.13,1.18,2.26,3.86,3.89,1.19,0.509,2.57,4.82,2.58,4.36,0.758,3.14
TCATATAGGTAAAGGTGAAAGACGAACGATATGA,1.12,1.17,-0.192,1.28,0.0599,3.09,4.19,4.4,4.5,4.66,3.92,4.19,2,1.64,1.19,0.767,-0.0893,1.22,0.159,1.85
TTTTGTAGATCAGCAGGTTAAGAAAGCTGGCCAA,-0.421,-0.315,-0.236,0.141,-0.319,0.634,-0.106,0.922,0.508,0.797,0.508,1.04,-0.105,0.632,0.357,0.0195,-0.117,0.084,0.0423,0.0903
TGAATGAGGTTAGAAGATCAGGGAACGTTGCAAA,0.452,0.337,-0.383,0.0743,-0.188,1.59,0.84,1.29,0.759,0.966,0.481,1.07,0.215,0.423,0.0749,0.145,-0.0637,0.485,0.14,0.954
GCTAGCAAGCCATTTGGGTCACTCAATGACGGGC,-0.28,-0.493,-0.817,-0.134,-0.898,1.15,0.614,0.042,-0.634,-0.546,0.501,1.28,-0.713,-0.878,-0.494,0.0188,-0.796,0.479,-0.835,0.979
ACTCGGAGGACACAGGTCAGAGCTACGCCAGTGA,1.4,1.18,0.294,0.96,-0.518,2.18,2.85,3.06,1.09,2.71,0.556,1.45,-0.673,0.431,1.35,1.09,-0.155,1.8,0.347,2.89
AGAATGAGGTTAAGATCAGAGAAACAGAATACAT,2.3,2.12,0.0426,1.9,-0.125,3.61,2.54,2.18,0.874,1.71,2.25,2.51,1.54,1.04,0.538,1.22,0.611,2.03,0.226,1.86
AGAACGAGGGCACGCTGAGTTAATAGCAGAGTAG,0.956,0.697,-0.612,0.378,-1.03,1.99,2.22,1.65,0.0968,1.08,4.13,3.9,-0.114,0.0711,0.0693,1.38,-0.237,0.718,-0.564,2.52
